HIF act: HIF pathway transcriptional activation; U2OS HRE-luciferase reporter, luminescence; normalized: DMSO 0%, desferrioxamine 100%; activation, % at 7.5 µM (by protocol); 0.32% of 300,000 active; AID 1910;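 active = mean activation of at least 10% of the iron chelator positive control signal, with at least half of replicates also reaching 10%; inconclusive = mean and replicate majority disagree about reaching 10%; inactive = mean and most replicates under 10%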
PGC1a acetyl inh: modulators of PGC1a acetylation. U2OS PGC1a acetylation, AlphaScreen anti-acetyl-lysine; with virally co-expressed GCN5 acetyltransferase. inhibition, % at 15.6 µM. 0.17% of 350,000 active. AID 651687;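 active = every replicate shows inhibition of at least 40%; inconclusive = mean inhibition at least 40% but some replicate below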
C2C12 statin: protects C2C12 myotubes from simvastatin toxicity; rescue of ATP level, % at 7.49 µM; 0.78% of 330,000 active; ATP luminescence, 48 h; scaled: DMSO 0, geranylgeraniol control 100;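 active = mean ATP rescue above about 67%, or every replicate alone reaching that limit, limit read from the data, passing the limit was not always enough; inconclusive = no clear call, values can overlap the other calls; inactive = mean under the limit and some replicate under it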;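 also: myotubes were challenged with 10 µM simvastatin during compound exposure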
AI-2 QS modul: modulates the Vibrio harveyi AI-2 quorum sensing system; Vibrio harveyi JMH597 AI-2 luminescence/OD600 ratio, 9 h; active compounds read low; strain lacks LuxN and CqsS sensors; 0 = neutral-control median; activity change, % at 7.5 µM; 0.4% of 300,000 active; AID 2094; in the data active = activity change below about -75%, passing the limit was not always enough; inconclusive = no clear call, values can overlap the other calls;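 also: luminescence divided by OD600 gain over 9 h not by final OD600 alone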
Rce1 inh: yeast Ras-converting enzyme inhibition; Q03530; yeast membranes, quenched prenylated peptide cleavage fluorescence; calls only; 0.27% of 290,000 active;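 active = fall in fluorescence gain of 50% or more versus controls, with final raw signal at or below 3038400; inconclusive = same 50% fall but final raw signal above 3038400; inactive = fall in fluorescence gain under 50%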
Target sequence (Q03530 whole entry, looked up): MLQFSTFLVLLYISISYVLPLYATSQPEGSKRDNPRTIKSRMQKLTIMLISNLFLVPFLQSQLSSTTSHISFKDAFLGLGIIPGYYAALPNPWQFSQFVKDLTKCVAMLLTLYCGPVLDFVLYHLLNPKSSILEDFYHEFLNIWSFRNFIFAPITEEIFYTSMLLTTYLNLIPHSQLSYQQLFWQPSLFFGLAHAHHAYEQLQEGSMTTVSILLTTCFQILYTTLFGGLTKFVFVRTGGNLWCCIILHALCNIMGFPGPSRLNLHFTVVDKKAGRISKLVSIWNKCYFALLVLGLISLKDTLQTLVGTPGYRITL
JMH597 growth rt: retest: inhibitors of Vibrio harveyi JMH597 growth | shares compounds with AI-2 QS modul | OD600 absorbance, 9 h; lacks LuxN and CqsS sensors | growth inhibition, % at 7.5 µM | 1% of 750 active | AID 2726;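 active = every replicate shows growth inhibition above 50%; inconclusive = at least half, but not all, replicates pass that cutoff; inactive = fewer than half of replicates pass it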
BB721 const-QS lum: retest counter-screen: lowers luminescence of constitutive-QS Vibrio harveyi BB721. shares compounds with AI-2 QS modul. 95% of 750 active. inhibition, % at 7.5 µM. AID 2727. 9 h;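 active = inhibition above about 80% in every replicate, not just on average, limit read from the data; inconclusive = at least half of replicates past the limit, but not all; inactive = fewer than half of replicates past the limit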
BB721 growth rt: retest: inhibitors of Vibrio harveyi BB721 growth. shares compounds with AI-2 QS modul. 3% of 750 active. OD600 absorbance, 9 h. growth inhibition, % at 7.5 µM;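 active = every replicate shows growth inhibition above 50%; inconclusive = at least half but not all replicates above 50% inhibition; inactive = under half of replicates above 50% inhibition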
JMH597 AI-2 mod: Vibrio harveyi AI-2 signaling luminescence modulation – JMH597 strain, confirmation; shares compounds with AI-2 QS modul; Vibrio harveyi JMH597 AI-2 quorum sensing luminescence, 9 h; luxN and CqsS knockout, AI-2 only; inhibition, % at 7.5 µM; 97% of 750 active; AID 2736;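 active = every replicate shows more than 75% inhibition of signal versus neutral control wells; inconclusive = half to three quarters of replicates exceed 75% inhibition; inactive = fewer than half of replicates exceed 75% inhibition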
A number is an active result; - = inactive; ? = inconclusive; . = not tested or not shown. The list is not random: actives were taken first. Their share in the collection is about 1.3%.

SMILES	HIF act	PGC1a acetyl inh	C2C12 statin	AI-2 QS modul	Rce1 inh	JMH597 growth rt	BB721 const-QS lum	BB721 growth rt	JMH597 AI-2 mod
CCC(=O)Nc1cc(SCCO)cc([N+](=O)[O-])c1	-	-	-	-	-	.	.	.	.
CCOc1cccc2c1OC1(C)CC2NC(=O)N1c1cccc(C(=O)NCc2ccccn2)c1 (configuration not stated)	-	-	-	-95	-	-	-	-	-
CC(=O)c1ccc(NCCC(=O)c2ccccc2)cc1	-	-	-	-83	-	-	93	-	95
Cc1ccsc1C(=O)NCCc1c[nH]c2ccccc12	-	.	-	-82	-	-	92	-	94
O=C(NCCc1c[nH]c2ccccc12)c1ccc(Cl)cc1	-	-	-	-85	-	-	93	-	95
Cc1cc(C)n2c(SCc3ccc(Br)cc3)nnc2n1	-	-	.	-	-	.	.	.	.
CN(C)S(=O)(=O)c1ccc(NC(=O)CN2CCC(Cc3ccccc3)CC2)cc1	-	-	-	-91	-	-	94	-	96
O=C(CC1CC1)N1CC(=O)N2[C@H](C1)[C@@H](c1ccc(C#Cc3ccccc3)cc1)[C@@H]2CO	.	-	.	.	.	.	.	.	.
COc1ccc2c3c(n(C)c2c1)[C@@H](CO)N(Cc1ccc(Cl)cc1)CC31CCN(C(=O)NC(C)C)CC1	.	-	.	.	.	.	.	.	.
CC(C)c1ccc(NC(=O)CNS(=O)(=O)c2ccc(F)cc2)cc1	-	-	-	-77	-	-	89	-	93
CCc1ccc(S(=O)(=O)Nc2ccc(Br)cn2)cc1	-	-	-	?	-	-	-	-	95
c1ccc(Cc2ccc(OCCn3cncn3)cc2)cc1	-	-	.	?	-	-	89	-	93
Cc1noc(C)c1NC(=O)Nc1ccc2c(c1)C(=O)N([C@H](C)CO)C[C@@H](C)[C@H](CN(C)C(=O)Nc1ccc(F)cc1)OCCCC[C@@H](C)O2	.	-	-	.	.	.	.	.	.
CN(C)S(=O)(=O)c1ccc(NC(=O)CN2C(=O)NC3(CCCC3)C2=O)cc1	-	-	-	-79	-	-	?	-	82
COC(=O)[C@H](Cc1ccccc1)N1C(=O)O[C@@H](Cc2ccccc2)[C@H]1/C=C/C1CC1	.	-	.	.	.	.	.	.	.
c1ccc(COc2ccc(OCCCn3cncn3)cc2)cc1	-	-	-	-	-	.	.	.	.
Cc1ccc(-c2ccc(C3[C@@H]4CN(S(=O)(=O)c5ccc(C)cc5)C[C@H]3N4)cc2)cc1 (some centres not stated)	.	-	.	.	.	.	.	.	.
C(=N\NCc1ccccc1)/c1ccc2ncccc2c1	-	-	.	-95	-	-	98	-	99
Cc1ccccc1OCCNC(=O)c1ccc2ccccc2n1	-	.	.	-78	-	-	91	-	94
Cc1ccccc1OCCNC(=O)/C=C/c1ccccc1	-	-	.	-82	-	-	94	-	96
O=C(NCCc1c[nH]c2ccccc12)C(=O)c1c[nH]c2ccccc12	-	-	-	-90	-	-	96	-	97
COc1ccc(CNC(=S)Nc2ccc(F)c(Cl)c2)cc1	-	-	.	-84	-	-	92	-	92
Nc1cc(Nc2ccc(Br)cc2)nc(N)n1	-	.	.	-96	-	-	99	-	99
O=C(NCCc1c[nH]c2ccccc12)c1ccc(F)cc1F	-	.	-	-82	-	-	95	-	97
CCS(=O)(=O)N1CCCCN2[C@@H](CO)[C@@H](c3ccc(-c4ccccc4C)cc3)[C@@H]2C1	.	-	.	.	.	.	.	.	.
COc1cc(SC)ccc1C(=O)NCCc1c[nH]c2ccccc12	-	-	-	-	-	.	.	.	.
Cc1ccc(COC(=O)c2ccc3ccccc3n2)cc1	-	.	-	-91	-	-	98	-	99
Cc1ccc(S(=O)(=O)Nc2ccc3c(c2)C(=O)N([C@@H](C)CO)C[C@H](C)[C@@H](CN(C)C(=O)C2CCCCC2)OCCCC[C@H](C)O3)cc1	.	-	.	.	.	.	.	.	.
C[C@H](CO)N1C[C@H](C)[C@H](CN(C)Cc2cccc(C(=O)O)c2)Oc2ncc(C#CCN(C)C)cc2C1=O	.	-	-	.	.	.	.	.	.
O=C(Nc1cnn(Cc2ccc(Cl)cc2)c1)c1cccs1	-	-	.	-89	-	-	96	-	97
